Results published in PubChem BioAssay (NCI).
This is part of a sample that, as a whole, favours compounds with a hit. Of some 83,000 tested, about 20% had one in any assay.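 Negative percent growth values reflect cell death: -40 means 40% of the cells present at the start died, and -100 means all died.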 Values without a mark were called inactive. Activity calls are given as the source filed them.

tested on: HS 578T breast; experiment: NCI-60 one-dose screen, 48 h (100 = growth as untreated, 0 = no growth, -100 = all killed); settings: 10 µM unless noted
Description: Growth inhibition of the HS 578T human tumor cell line is measured as a screen for anti-cancer activity. Cells are grown in 96 well plates and exposed to the test compound for 48 hours. Compounds are tested at a single concentration, which is 10^-5 M for most compounds. The reported endpoint is percent growth (GI% or GIPRCNT), where numbers from 0 - 100% represent growth inhibition, and numbers from -100% - 0 represent cell death. For example, a value of 40 represents 60% growth inhibition. A value of 0 means no net growth occurred over the course of the experiment. A value of -40 indicates 40% of cells at the beginning of the experiment died by the end of the experiment. A value of -100 means all cells are dead at the end of the experiment.
NCI-60 Human Tumor Cell Lines Screen was performed using the standard one-dose NCI protocol, which is described in more detail at https://dtp.cancer.gov/discovery_development/nci-60/default.htm.
Compounds with GIPRCNT values below 10 were considered active. Activity score was based on GIPRCNT using the following formula: […]
Score is 0 for GIPRCNT values of 100 or above, 50 for GIPRCNT values of 0, and 100 for GIPRCNT values of -100.

| Compound | growth |
| --- | --- |
| Cc1ccc(S(=O)(=O)F)cc1C(=O)O | 112% |
| C#C[C@]1(OC(=O)CCCCCC)CC[C@H]2[C@@H]3CCC4=CC(=O)CC[C@@H]4[C@H]3CC[C@@]21C | 72% |
| CC[C@H](C)[C@H](NC(=O)C12C3C4C1C1C2C3C41NC)C(=O)N(C)[C@H](C[C@@H](OC(C)=O)c1nc(C(=O)N[C@@H](Cc2ccccc2)C[C@H](C)C(=O)OC)cs1)C(C)C (stereo not given in full) | 13% |
| CCC(O)(CN)c1ccccc1 (stereo not given) | 102% |
| CN1C(=O)C(=Cc2cn(Cc3ccccc3)c3ccccc23)C(=O)N(C)C1=O | 86.8% |
| [Au+].[N-]=C=O.c1ccc(CN2[CH-]N(Cc3ccccc3)C(c3ccccc3)=C2c2ccccc2)cc1 | 84.4% |
| C[C@@H]1C[C@@]2(C)[C@@H](CC[C@@H]3[C@@H]2CC[C@]2(C)C(=O)CC[C@@H]32)CC1=O | 81.2% |
| Cc1cc(C)c(CBr)c(C)c1 | 106% |
| c1ccc(COc2ccc3[nH]cc(CCN(Cc4ccccc4)Cc4ccccc4)c3c2)cc1 | 99.5% |
| CC1(C)N=C(N)N=C(N)N1c1ccc(CCCCc2ccc(Cl)c(S(=O)(=O)F)c2)c(Cl)c1 | 75.3% |
| Cc1ccc(N2COOC3(OOC2)C2CC4CC(C2)CC3C4)cc1 | 109% |
| CC1(C)[C@H](O)[C@H](F)C[C@@]2(C)Oc3ccc(C(=O)Nc4ccc5c(c4)NC(=O)C54CCN(CCCCC#N)CC4)cc3C[C@H]12 | -13.3% (active) |
| C[C@]12CCc3sc(-c4cccc(F)c4)nc3C1=CC[C@@H]1[C@@H]2CC[C@]2(C)C(=O)CC[C@@H]12 | 27.4% |
| O=C([O][Hg][CH2]C1COCC([CH2][Hg][O]C(=O)c2ccccc2)O1)c1ccccc1 (stereo not given) | 89.1% |
| C[C@]12CC[C@H]3[C@@H](CC4SC(N)=NC45C/C(=N/NC(N)=O)CC[C@]35C)[C@@H]1CCC2=O (stereo not given in full) | 36.4% |
| O=C(CC1(O)C(=O)N(Cc2ccccc2)c2ccc(Cl)cc21)c1ccc(C(=O)NCC2CCC3(CC2)OOC2(CCCCC2)OO3)cc1 (stereo not given) | -4.46% (active) |
| CC[C@]12C=CCN3CC[C@]4(C(=C(C(=O)OC)C1)Nc1cc(OC)c(OC(C)=O)cc14)[C@@H]32 | 46.7% |
| COc1ccc(S(=O)(=O)N(Cc2ccc3c(c2)C=CC(C)(C)O3)c2ccccc2)cc1OC | 91.1% |
| Cc1ccc(C(=O)NCCCOc2ccc(N3C(N)=NC(N)=NC3(C)C)cc2Cl)cc1S(=O)(=O)F | 109% |
| CC(CO)NC1CCCCC1 (stereo not given) | 115% |

| Compound | growth |
| --- | --- |
| N#C[Se]Cc1cc(-c2ccccc2)n(-c2ccc(S(N)(=O)=O)cc2)n1 | -17.6% (active) |
| CC[CH2][Sn]([Cl])([Cl])[CH2]CC | 96.8% |
| Nc1cc2nc3ccccc3nc2cc1N | 76.8% |
| Cc1cc(N(CCCl)CCCl)ccc1/C=N\NC(=O)c1ccncc1 | 109% |
| CCOC(=O)[C@@H](C)C[C@H](Cc1ccccc1)NC(=O)c1csc([C@@H](C[C@H](C(C)C)N(C)C(=O)[C@@H](NC(=O)[C@H]2CCCCN2C)C(C)(C)C)OC(C)=O)n1 | 6.42% (active) |
| COc1cc(C=Nc2cccc(C(=O)O)c2)ccc1N(CCCl)CCCl | 92.8% |
| O=C(O)C(O)C(O)C1[O][Sb]([c]2ccc([N+](=O)[O-])cc2)[O]C1CO (stereo not given) | 93.8% |
| CO[C@H]1CC[C@@]2(C)C(=CC[C@@H]3[C@@H]2CC[C@]2(C)C(=O)C(=O)C[C@@H]32)C1 | 92.6% |
| CCOC(=S)S[C@H]1C[C@@H]2[C@H](CC[C@]3(C)C(=O)CC[C@@H]23)[C@@]2(C)CCC(=O)C=C12 | 108% |
| CCCCCCCCCCCCNC(c1ccccc1)C(O)c1ccccc1 (stereo not given) | 106% |
| CC1(C)CN1P(=O)(N1CC1(C)C)N1CC1(C)C (stereo not given) | 93.8% |
| ClCCN(CCCl)c1ccc(/C=N\N=C\c2ccc(N(CCCl)CCCl)cc2)cc1 | 78.2% |
| Clc1cccc(NCOOC2(OOCNc3cccc(Cl)c3)CCCCCC2)c1 | 102% |
| CCOC(=O)[C@@H](C)C[C@H](Cc1ccccc1)NC(=O)c1csc([C@@H](C[C@H](C(C)C)N(C)C(=O)[C@@H](NC(=O)[C@H]2C[C@H](O)CCN2C)C(C)C)OC(C)=O)n1 | 19.4% |
| COc1cc2c(=O)n(C3CCCCCCC3)c3c4cc[nH]c4ncc3c2cc1OC | 2.28% (active) |
| C=COC(=O)CCN1CC1 | 104% |
| CC(=O)O[C@H]1CC[C@@]2(C)C(=CC[C@H]3[C@@H]4C[C@@H](N5CC5)[C@H](C(C)=O)[C@@]4(C)CC[C@@H]32)C1 | 98% |
| Nc1ccc(Cl)cc1 | 98.9% |
| COc1ccc2c(c1)c(-c1nc(-c3c[nH]c4ncccc34)cs1)cn2CCCCN1CCCCC1 | -23.3% (active) |
| O=C(CC1(O)C(=O)N(Cc2ccccc2)c2ccc(F)cc21)c1ccc(C(=O)NCC2CCC3(CC2)OOC2(CCCCC2)OO3)cc1 (stereo not given) | -9.82% (active) |
